ELG1 genotox = induces genotoxicity in HEK293T cells with luciferase-tagged ELG1 | HEK293T ELG1-luciferase reporter, luminescence, 16 h | Potency, µM (titrated, usually from 46 µM), inactives show at the top dose activity change, positive = activation, actives largely listed as activators | 330,000 compounds, 1.3% hits | AID 504466; note: % of control where 0% means no effect; nearly all actives have a fitted effect of over 60% in size
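Genotoxic stress is detected as increased luminescence from luciferase-tagged ELG1 in HEK293T cells, measured with ONE-Glo after a 16 hr treatment at 37 °C.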
NPC1 promoter act = activators of NPC1 promoter | 320,000 compounds, 2.4% hits | Huh7 NPC1 promoter luciferase reporter, 24 h | AID 485313 | Potency, µM (series often up to 9.22 µM), inactives show top-dose activation, hits mostly activators; note: % of control where 0% means no effect; nearly all actives have a fitted effect of over 60% in size
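Huh7 reporter cells (NPC1 promoter driving luciferase) are dosed with compound for 24 h at 37 °C, 5% CO2; luciferase detection reagent is then added and luminescence measured after 10 min at ambient temperature.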
ELG1 repair inh = inhibitors of ELG1-dependent DNA repair in HEK293T cells; 330,000 compounds, 2.3% hits; Potency, µM (highest dose often 46.1 µM), without a hit: top-dose activity change, negative = inhibition, actives largely listed as inhibitors; HEK293T ELG1-luciferase reporter, luminescence, 16 h; DNA damage induced by 5-fluorouridine; AID 504467; note: % is set by controls: 0 for no effect and ±100 for the full control effect; nearly all actives have a fitted effect of over 55% in size
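5-Fluorouridine DNA damage + compound/DMSO, 2,000 cells/well, 16 h, 37 °C/5% CO2. ONE-Glo, 30 min RT, luminescence. Readout = decrease in reporter signal.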
Rab9 promoter act = Rab9 promoter activation; Huh7 Rab9 promoter-luciferase reporter, luminescence, 24 h; Potency, µM (series often up to 9.22 µM), without a hit: top-dose activation, negative = inhibition, most hits filed as activators; 320,000 compounds, 2.8% hits; note: % of control where 0% means no effect; nearly all actives have a fitted effect of over 60% in size
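Promoter activation is measured as luciferase luminescence in Huh7 cells stably transfected with a Rab9 promoter–luciferase construct, following 24 h compound exposure at 37 °C and 10 min reagent incubation at ambient temperature.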
SMN2 splice up = SMN2 splice variant enhancement; 210,000 compounds, 2.8% hits; Potency, µM (highest dose often 46.1 µM), for inactives: at the top dose activity change, positive = activation, most hits filed as activators; HEK293 SMN2-luciferase splicing reporter, luminescence, 30-36 h; note: % of control where 0% means no effect; nearly all actives have a fitted effect of over 55% in size
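HEK293 cells carry an SMN2 minigene-luciferase reporter in which exon 7 inclusion puts luciferase in frame. Cells were seeded at 2000 cells/well, attached for 10-12 hours, then exposed to compounds for 30-36 hours at 37C before ONE-Glo luminescence.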
FLuc counter = inhibits or activates purified firefly luciferase, miR-21 counter-screen | P08659 | purified FLuc, Km substrates, luminescence inhibition | Potency, µM (highest dose often 57.5 µM), for inactives: top-dose activity change, negative = inhibition, actives largely listed as inhibitors | 360,000 compounds, 6.9% hits;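 note: plate controls were vehicle for no effect and reference inhibitor for full effect; nearly all actives have a fitted effect of over 55% in size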
Target sequence (P08659 whole entry, looked up): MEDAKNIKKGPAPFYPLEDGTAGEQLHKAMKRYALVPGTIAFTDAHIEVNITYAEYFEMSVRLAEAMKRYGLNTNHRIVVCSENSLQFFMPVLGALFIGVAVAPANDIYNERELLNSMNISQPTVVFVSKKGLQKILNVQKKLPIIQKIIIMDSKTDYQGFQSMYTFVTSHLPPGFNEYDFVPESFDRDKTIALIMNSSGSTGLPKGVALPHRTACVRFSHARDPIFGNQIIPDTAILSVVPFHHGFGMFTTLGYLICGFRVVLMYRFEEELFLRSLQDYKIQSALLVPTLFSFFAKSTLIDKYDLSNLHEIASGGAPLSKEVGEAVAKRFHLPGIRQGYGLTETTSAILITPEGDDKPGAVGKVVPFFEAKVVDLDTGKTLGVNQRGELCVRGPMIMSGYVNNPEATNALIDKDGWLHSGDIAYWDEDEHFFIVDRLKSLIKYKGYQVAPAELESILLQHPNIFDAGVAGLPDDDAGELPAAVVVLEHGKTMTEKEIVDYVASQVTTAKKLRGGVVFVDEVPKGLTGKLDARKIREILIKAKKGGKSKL
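Biochemical qHTS of compounds, final roughly 60 µM downward over six points, against 10 nM purified firefly luciferase using Km concentrations of substrates (10 uM D-luciferin, 10 uM ATP) in Tris acetate pH 7.5 buffer; luminescence output.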
* hit, by the source's call; ? = inconclusive; / = no result given. Compounds with a hit are over-represented: about 9.2% of the library has one in this group of screens. Calls come from the whole dose curve; as a rule, active = well fitted curve in the direction sought with a large enough effect; inconclusive = small, poorly fitted or top-dose-only effect, or another doubt; inactive = no such curve, though single readings can be large; an effect the other way counts as inactive or inconclusive. Potency is the fitted concentration of half-maximal effect.

SMILES | ELG1 genotox | NPC1 promoter act | ELG1 repair inh | Rab9 promoter act | SMN2 splice up | FLuc counter
CCCCn1c(N)c(N(CCOC)C(=O)c2oc3ccc(OCC)cc3c2C)c(=O)[nH]c1=O | 1% | -3% | -2% | 5% | / | 0%
Cc1cc(F)ccc1S(=O)(=O)Nc1ccc2oc3c(c2c1)CC(C)CC3 (centres undefined) | / | / | / | / | -58% | -12%
CCOC(=O)CN1C(=O)S/C(=C\c2ccc(-c3ccc(C(=O)O)c(Cl)c3)o2)C1=O | -2% | -4% | -8% | 9% | / | -9%
Cc1nc2ccc(NC(=O)COc3ccccc3)cc2s1 | 16% | 3% | ? | 18% | 10% | ?
O=C(N/N=C/c1cccc(Oc2ccccc2)c1)c1cccc(Br)c1 | -5% | 4% | ? | 15% | -22% | ?
CCOc1ccc(-c2cc(C(=O)N3CCCC3)c3ccccc3n2)cc1 | ? | 3.5µM* | ? | 1.4µM* | / | 0.48µM*
Cc1cccc(NC(=O)c2sc3nc(-c4ccccc4)cn3c2C)n1 | -6% | 16% | 18µM* | 1% | -53% | ?
COc1ccc(NC(=O)CN(C)C(=O)c2ccc(-c3ccccc3Cl)o2)cc1 | 12% | -1% | 10% | 0% | / | 24µM*
Cc1cc(C(=O)N/N=C2\CC(=O)c3ccccc32)c(C)n1-c1ccc(F)cc1 | 11% | -24% | ? | ? | / | 8.5µM*
CN(CCC#N)C(=O)c1cc2c(s1)-c1ccccc1SC2 | ? | 2.2µM* | ? | 2.5µM* | / | 11µM*
COc1ccc(C(=O)Nc2cc(OC)ccc2OC)cc1 | 3% | -2% | ? | 17% | -2% | 24µM*
O=C(c1cccc(Cl)c1)N1CCN(c2ccccn2)CC1 | 1% | 1% | 7% | -3% | -3% | -2%
CCOc1ccc(-n2nnnc2SCC(=O)c2ccccc2)cc1 | 10% | 24% | 11% | -2% | -18% | ?
CCCCCCc1nc2ccccc2c(=O)n1N | 7% | -1% | 13% | 13% | -12% | -1%
Cc1ccc(N(C(=O)Cn2nnc(-c3ccccc3)n2)C(C(=O)NC2CCCCC2)c2ccccn2)cc1C (centres undefined) | -2% | -2% | -9% | 1% | 9% | 0%
CCN(CC)c1ccc(S(=O)(=O)N2CCOCC2)cc1NC(=O)COC(=O)/C=C/c1ccc(C)o1 | -13% | 2% | ? | 2% | / | 2%
CCSc1ncc(Cl)c(C(=O)N2CCN(c3ccccc3OC)CC2)n1 | / | / | / | / | -1% | -1%
Cc1ccc(C(C)C)c(OCC(=O)N/N=C/c2cccn2C)c1 | -5% | -4% | 18µM* | -3% | / | 2%
O=C(NCc1cccc(F)c1)C1CCCN(C(=O)N2CCOc3ccccc32)C1 (centres undefined) | / | / | / | / | / | 0%
Cc1ccsc1/C=C1\SC(=S)N(CC2CCCO2)C1=O (centres undefined) | ? | 13% | ? | ? | 18% | 11µM*
COc1ccc(/C=C(\C#N)c2nc3ccccc3[nH]2)cc1O | ? | ? | ? | ? | / | 9.5µM*
COc1cccc(NC(=O)C2=COCCO2)c1 | ? | ? | ? | 3.2µM* | / | ?
Cn1c(COc2ccc(F)cc2)nc2ccccc21 | ? | 2.5µM* | ? | 3.5µM* | / | 13µM*
CC[C@]12c3[nH]c4ccccc4c3CCN1C(=O)C(CC(=O)NCc1ccc(OC)c(OC)c1)C[C@@H]2C(=O)N1CCN(C(=O)C2CC2)CC1 (some centres undefined) | 2% | / | 0% | / | / | /
COc1ccc(C)c2sc(NC(=O)c3ccc(S(=O)(=O)N(C)C)cc3)nc12 | / | / | / | / | / | -4%
SMILES | ELG1 genotox | NPC1 promoter act | ELG1 repair inh | Rab9 promoter act | SMN2 splice up | FLuc counter
CN1/C(=C/C(=O)c2cccs2)Sc2ccccc21 | 1.3µM* | 5% | ? | -21% | 7.9µM* | 1.2µM*
O=C(Nc1cccnc1)c1cc(-c2ccco2)on1 | 0% | 0% | -1% | 0% | -3% | 6µM*
CC(NC(=O)C1CCN(C(=O)[C@@H]2Cc3ccccc3CN2)CC1)c1ccccc1 (some centres undefined) | 0% | -1% | 18% | 6% | / | -1%
Cn1nc(C(F)(F)F)c(-c2ccc(Br)cc2)c1NC(=O)c1nccnc1C(=O)O | 1% | -1% | 2% | 1% | / | 6%
COCCCNC(=S)N/N=C/c1cccc(OC)c1O | -3% | 10% | ? | -26% | / | 9.5µM*
O=C(NC(=S)Nc1ccccc1)c1ccc(Br)o1 | ? | ? | ? | ? | 22µM* | 13µM*
CCOc1ccc(NCc2nc3ccccc3n2CCOc2ccccc2)cc1 | ? | ? | ? | 25% | -43% | 12µM*
COc1cc(-c2nnc(CSc3nnc(Nc4ccc(C(C)C)cc4)s3)o2)cc(OC)c1OC | 0% | 5% | 6.5µM* | 15% | ? | 5.4µM*
CC1CCc2c(sc3[nH]c(=S)n(C)c(=O)c23)C1 (centres undefined) | -6% | 12% | ? | 23% | / | 19µM*
O=C(COc1ccccc1)N[C@@H]1c2ccccc2CC[C@@H]1O | 1% | / | -2% | / | / | /
Cn1c(=O)c2c(nc(NCc3cccnc3)n2Cc2ccc(Cl)cc2)n(C)c1=O | -1% | -2% | 21µM* | -2% | -14% | 5%
Cc1cccc(-n2c(SCC(=O)N3CC(=O)Nc4ccccc43)nc3ccccc3c2=O)c1 | -5% | -5% | ? | -8% | 1% | -1%
CCOC(=O)c1cn2nc(N3CCCCC3)ccc2n1 | 0.58µM* | 0.32µM* | ? | 0.13µM* | / | 0.95µM*
CCCCCCNC(=O)CCc1c(C)nc2nc(-c3cc(OC)cc(OC)c3)nn2c1C | / | / | / | / | 3% | 2%
CCCn1nc(C(=O)Nc2ccc3nc(N4CCOCC4)sc3c2)ccc1=O | -11% | -10% | 16µM* | -19% | / | -18%
N/C(=N\OC(=O)c1ccncc1)c1cccc([N+](=O)[O-])c1 | 17% | 18% | ? | 20% | / | ?
CCc1nc2c(sc3nc4c(cc32)COC(C)(C)C4)c(=O)n1Cc1ccccc1 | -5% | -6% | -5% | -13% | -34% | -10%
CCCCCN(C(=O)CCC(=O)OCC(=O)c1ccc(CCC)cc1)c1c(N)n(CCCC)c(=O)[nH]c1=O | -6% | 1% | -7% | -1% | / | 2.7µM*
Cc1ccc(CN2CCN(CC(=O)N/N=C/c3ccccc3F)CC2)cc1 | ? | 6% | ? | ? | / | 1.7µM*
COc1ccccc1CNc1cc(C)nc2nc(-c3ccc(C)cc3)nn12 | / | / | / | / | / | 6µM*
CCc1nnc(NC(=S)Nc2ccccc2)s1 | -5% | ? | ? | ? | 22µM* | ?
CCSC1(SCC)N=C(N)C2(C#N)C(c3ccc(OC)c(OC)c3OC)C12C#N (centres undefined) | 11% | 1% | 15µM* | -4% | -94% | -7%
Cc1ccc(Nc2nc(N)nc(N)c2S(=O)(=O)c2ccccc2)cc1 | / | / | / | / | -4% | 0%
Cc1ccc(-c2cc(-c3ccccc3)nc(N(C)N)n2)cc1 | -3% | -3% | -2% | -5% | / | 1%
COc1ccc2cc3cc(C(=O)NCc4ccco4)oc3nc2c1 | 13% | -1% | 7% | -4% | -17% | ?

High-throughput results from PubChem.
